tim10-1 inh = inhibits growth of tim10-1 mutant yeast; inhibition, % at 20 µM; actives 2.2% (n = 330,000); S. cerevisiae tim10-1 ts strain growth, BacTiter-Glo, 24 h; AID 463190;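 active means inhibition of at least 40%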;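 further: mutant grown at 25 °C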
TIM10 inh = inhibits growth of TIM10 yeast strain; S. cerevisiae TIM10 strain growth, BacTiter-Glo luminescence, 24 h; inhibition, % at 10 µM; actives 1.4% (n = 330,000); AID 463195;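 active means inhibition of 40% or more at the single tested concentration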;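 further: wild-type TIM10 isogenic control strain grown at permissive 25 °C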
PfHsp90 set2 = inhibits growth of yeast expressing Plasmodium falciparum Hsp90; S. cerevisiae expressing PfHsp90, BacTiter-Glo ATP, 48 h; yeast lacking PDR1 and PDR3 efflux regulators; inhibition, % at 9.4 µM; actives 0.32% (n = 310,000);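 active means every replicate shows inhibition above about 80%, whatever the replicate mean, limit read from the data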
tim23-1 inh = inhibits growth of tim23-1 mutant yeast; inhibition, % at 20 µM; AID 463212; S. cerevisiae tim23-1 growth, BacTiter-Glo luminescence, 24 h; actives 1.3% (n = 330,000);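 active means growth inhibition of the mutant yeast at or above 50%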;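 further: temperature-sensitive mutant grown at 25 °C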
SUMO Mot1 rescue = SUMOylation pathway inhibition by Mot1-301 growth rescue; S. cerevisiae Mot1-301 growth rescue, ATP luminescence, 38.5C; percent above DMSO median, 100 means doubled; growth rescue, % at 18.8 µM; actives 1% (n = 320,000); AID 2716;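 active means every valid replicate shows activation above 250% relative to neutral control wells; inactive means the rest, any valid replicate at or below 250%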
tim10 confirm = TIM10 yeast growth inhibition, confirmed; AID 463215; inhibition, % at 10 µM; actives 63% (n = 4,600); S. cerevisiae tim10 strain growth, BacTiter-Glo luminescence, 24 h; shares compounds with TIM10 inh;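 active means inhibition of yeast growth at or above a set limit in either of two replicates at 10 µM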; further: this counterscreen used the strain with wild-type TIM10
Of the large screens only hits and unclear results are named; the others gave an inactive call (follow-up assays come after a bar, where shown). Shown are actives, neighbours in structure and some others; about 4.4% of the full set was active somewhere.

CCCN(CCC)CCCNC(=O)c1ccc(CS(=O)(=O)c2c(Cl)cccc2Cl)o1	none
CC(C)NC(=S)N=Nc1c(O)[nH]c2ccc([N+](=O)[O-])cc12	none (no result: PfHsp90 set2)
COc1ccccc1C(=O)NCCC(=O)N(C)CC(=O)Nc1ccc(C)cc1	none
CCc1nnc(NC(=O)COc2ccccc2[N+](=O)[O-])s1	TIM10 inh 40.1 | tim10 confirm inactive
O=C(c1cnccn1)N1CCc2c([nH]c3ccccc23)C1c1cccc(Cl)c1 (stereo unspecified)	TIM10 inh 41.2 | tim10 confirm inactive
Cc1ccccc1CS(=O)(=O)Cc1ccc(C(=O)NCCCN2CC(C)CC(C)C2)o1 (stereo unspecified)	TIM10 inh 95.3 | tim10 confirm inactive
CC(C)(C)c1cc(C(c2cccnc2)N2CCN(CCO)CC2)cc(C(C)(C)C)c1O (stereo unspecified)	TIM10 inh 41.4, PfHsp90 set2 105.3 | tim10 confirm 54.1
CC12CC(c3ccccc3O1)N(C(=O)c1ccco1)C(=S)N2c1ccc(F)cc1 (stereo unspecified)	TIM10 inh 42.1 | tim10 confirm 40.0
O=C(COc1ccc2c(c1)OCO2)NC12CC3CC(CC(C3)C1)C2	TIM10 inh 47 | tim10 confirm 33
O=C(NC(=S)N1CCc2ccccc21)c1ccccc1Br	TIM10 inh 40.6 | tim10 confirm 31.4
O=C1c2ccccc2C2(c3cc(C(F)(F)F)cc(C(F)(F)F)c3)NCCN12 (stereo unspecified)	none (no result: tim10-1 inh, TIM10 inh, tim23-1 inh)
Cc1cc(NC(=O)CSc2nnc3c(C)cc4c(C)ccc(C)c4n23)no1	none
CCOC(=O)c1sc(=NC(=O)c2ccc(F)cc2)n(C)c1C	none
O=C(Nc1cccc(NC(=O)c2ccc(Cl)cc2Cl)c1)c1cccnc1	none
CCOC(=O)c1ccc(NC(=O)Nc2ncccc2C)cc1	none
S=c1[nH]nc(C2CCCCC2)n1/N=C/c1cccc(Br)c1	none
Cn1c(SCc2ccc(C#N)cc2)nnc1-c1cccc(Cl)c1	TIM10 inh 45 | tim10 confirm inactive
S=C(Nc1ccc(Cl)c(Cl)c1)NC1CCCCC1	none (no result: PfHsp90 set2)
O=[N+]([O-])c1cccc(-c2ccc(/C=N/NC(=S)Nc3ccccc3)o2)c1	TIM10 inh 47.5 | tim10 confirm 47.5
S=C(Nc1ccc(Oc2ccccc2)cc1)NC1CCCCC1	TIM10 inh 40.1 | tim10 confirm 41.0
NNC(=O)c1ccc2nc(-c3ccc(Br)cc3)cn2c1	TIM10 inh 40.2 | tim10 confirm inactive
CCOC12NC(=O)CC(=O)N1C(c1ccccc1)=CS2 (stereo unspecified)	TIM10 inh 42.5 (no result: PfHsp90 set2) | tim10 confirm inactive
CCC1CCc2sc(C(=O)N3CCCN(C)CC3)cc2C1 (stereo unspecified)	none
COc1ccc(-c2cc(=NC(CC(C)C)C(=O)O)c3cc(C)ccc3o2)cc1 (stereo unspecified)	TIM10 inh 61.2 | tim10 confirm 44.1
CCOc1ccccc1N1CCN(C(=O)NCc2ccc(Cl)cc2)CC1	none
CC(C)(C)C(=O)CNS(=O)(=O)c1ccc(S(=O)(=O)NC2CC2)cc1	none
C=CCNC(=S)N/N=C/c1cccc([N+](=O)[O-])c1	TIM10 inh 46.6 | tim10 confirm 40.4
COc1ccc([C@H]2CC(=O)C=C(/C=C/Cc3ccccc3)C2)cc1	TIM10 inh 47.5 | tim10 confirm 47.5
O=C(CNCCC1=CCCCC1)Nc1ccccc1N1CCCCC1	TIM10 inh 40.5 | tim10 confirm inactive
COc1ccccc1Nc1nc(Cl)c(C=O)s1	none (no result: PfHsp90 set2)
C=C(C)CSc1cc(C)nc2c(-c3ccccc3)c(C)nn12	none
Cc1ccc(N2C(=O)c3cccc(Oc4ccc(Cl)cc4)c3C2=O)c(C)c1	TIM10 inh 42 | tim10 confirm inactive
CCOc1ccccc1/C=N/n1c(C2CCCCC2)n[nH]c1=S	TIM10 inh 42.6 | tim10 confirm 50.0
Cc1ccccc1C(=O)N1CCC(C(=O)NCCc2ccc(S(N)(=O)=O)cc2)CC1	none

Screening data deposited in PubChem by several laboratories.
